Data from the supplement of paper PMC9925115.
± gives the uncertainty stated by the source.

These compounds were tested on FLX1 (assay: cell viability z-score within plate (CellTiter-Glo), mean of 3 biological replicates; higher = higher viability relative to plate (less growth inhibition)). Settings: 2 µM; time (hr): 120.
Method: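 FLX1 fibrolamellar carcinoma cells (DNAJB1-PRKACA fusion), 600 cells/well in 384-well plates, treated with a Selleck kinase inhibitor library (L1200) at 2 uM for 5 days (120 hr); viability by CellTiter-Glo. A z-score was computed within each plate and averaged over three biological replicates.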

Compound	cell viability z-score within plate
C[C@@H](N)[C@H]1CC[C@H](C(=O)Nc2ccncc2)CC1	0.0727 ± 0.19
Cc1cc(Nc2nc(N[C@@H](C)c3ncc(F)cn3)ncc2Cl)[nH]n1	-0.166 ± 0.46
Cc1nc(NC(=O)N2CCC[C@H]2C(N)=O)sc1-c1ccnc(C(C)(C)C(F)(F)F)c1 [Alpelisib (BYL719)]	0.524 ± 0.28
CC(C)NC[C@@H](C(=O)N1CCN(c2ncnc3c2[C@H](C)C[C@H]3O)CC1)c1ccc(Cl)cc1 [Ipatasertib (GDC-0068)]	1.05 ± 0.14
CN1CC[C@H](c2c(O)cc(O)c3c(=O)cc(-c4ccccc4Cl)oc23)[C@H](O)C1 [Flavopiridol (Alvocidib)]	0.251 ± 0.25
COc1ccc2c(Oc3ccc(NC(=O)c4c(C)n(CC(C)(C)O)n(-c5ccccc5)c4=O)nc3)ccnc2c1	0.446 ± 0.46
O=C1NC(=O)/C(=C/c2ccc3c(c2)OC(F)(F)O3)S1	-0.962 ± 0.62
O=C(Nc1ccc(OC(F)(F)F)cc1)c1sccc1NCc1ccnc2ccccc12	0.792 ± 0.22
Cn1cnc(N)c2ncnc1-2 [3-Methyladenine (3-MA)]	0.219 ± 0.67
C=CC(=O)Nc1cc(Nc2nccc(-c3cn(C)c4ccccc34)n2)c(OC)cc1N(C)CCN(C)C [Osimertinib (AZD9291)]	-0.225 ± 0.34
